# The source made the active and inactive calls. Cut-off read from the data, not from the text of the source: active = inhibition above about 65%; inactive = the rest.
# Test system: Antitargets
# Experiment: Fam108b inhibitors and proteome off-target selectivity – biochemical, gel-based ABPP, recombinant soluble Fam108b, HTS hits, complex proteome, late-stage follow-up (AID 588651);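 note: Fam108b spiked into mouse brain membrane proteome; tested at 20 µM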
# Conditions: FP-rhodamine labeling in proteome
row,Compound,outcome
1,CCNc1ccc2noc3c2c1C(=O)c1ccccc1-3,inactive
2,Oc1nc(Nc2cccc(Cl)c2)sc1/C=C1\C=Nc2ccccc21,active
3,Cc1ccc(C)c(-n2c3nc(=O)[nH]c(=O)c-3cc3cc([N+](=O)[O-])ccc32)c1,inactive
4,Oc1ccccc1C1Nc2cccc3cccc(c23)N1,inactive
5,Oc1c(Cl)cc(Cl)c(Cl)c1Cc1c(O)c(Cl)cc(Cl)c1Cl,inactive
6,Cc1[nH]c2ccccc2c1C=NNC(=O)c1cccc(S(=O)(=O)Nc2cccc(C(F)(F)F)c2)c1,inactive
7,O=c1oc(-c2ccccc2F)nc2scc(-c3ccccc3)c12,inactive
8,Cc1cc(NN=Cc2c(O)ccc3ccccc23)nc(-c2ccccc2O)n1,inactive
9,O=C(Nc1ccc(N2CCCC2)c(S(=O)(=O)Nc2cccc(C(F)(F)F)c2)c1)c1cccs1,inactive
10,COc1ccc(NC(=S)Nc2ccc3nsnc3c2)cc1,inactive
11,Oc1ccccc1-c1nc2c3ccccc3c3ccccc3c2[nH]1,inactive
12,O=C(Nc1ccc(F)cc1)Nc1ccc(N2CCCC2)c(S(=O)(=O)Nc2ccccc2Cl)c1,active
13,Cc1nc2scc(-c3ccccc3)c2c(=O)o1,inactive
14,COc1ccc(-c2csc3nc(-c4ccccc4F)oc(=O)c23)cc1,inactive
15,Cc1cc(C)nc(SCc2ccc(C(=O)NN=Cc3cccc(O)c3O)cc2)n1,active
16,CSC[C@@H]1NC(=S)N(c2ccc(C)cc2)C1=O,inactive
17,O=c1cc(-c2ccc(O)c(-c3c(O)cc(O)c4c(=O)cc(-c5ccc(O)cc5)oc34)c2)oc2cc(O)cc(O)c12,active

row,Compound,outcome
1,CCN(c1ccccc1)S(=O)(=O)c1ccc(NC(=O)c2nc(S(C)(=O)=O)ncc2Cl)cc1,inactive
2,O=C(Nc1cccc(C(F)(F)F)c1)Nc1ccc(N2CCCC2)c(S(=O)(=O)Nc2ccccc2Cl)c1,active
3,O=c1oc(-c2ccccc2Cl)nc2ccsc12,inactive
4,CC1CCCCN1S(=O)(=O)c1ccc(C(=O)Nc2ccccc2-c2nc3ccccc3[nH]2)cc1 (centres undefined),inactive
5,Cc1ccc(S(=O)(=O)/N=C2\C=C(Nc3cccc(C(=O)O)c3)C(=O)c3ccccc32)cc1,inactive
6,CN(c1ccccc1)S(=O)(=O)c1ccc(NC(=O)c2ccc(-c3ccccc3)cc2)cc1,inactive
7,O=C(Nc1ccc2[nH]c(=S)sc2c1)Nc1ccccc1F,inactive
8,CCN(CC)S(=O)(=O)c1cc(NC(=O)COC(=O)c2sc3ccccc3c2Cl)ccc1C,inactive
9,O=C(O)CCCNc1cc(N2CCN(C(=O)c3ccco3)CC2)c2noc3c2c1C(=O)c1ccccc1-3,inactive
10,O=C1c2ccccc2-c2onc3ccc(NCCCn4ccnc4)c1c23,inactive
11,COc1cc(-c2nc(-c3ccc4c(c3)-c3ccccc3S4(=O)=O)c(-c3ccccc3)[nH]2)cc(OC)c1O,inactive
12,COc1ccc2oc(=O)c(-c3csc(Nc4cccc(O)c4)n3)cc2c1,inactive
13,O=C1NC(=S)/C(=C\c2ccc(-c3ccccc3Cl)o2)S1,inactive
14,Oc1ccc(C=NNc2ccnc3cc(Cl)ccc23)cc1O,inactive
15,CCc1cc(C(Cc2ccc3ccccc3n2)=NO)c(O)cc1O,active
16,COc1cccc2c1C(=O)c1c(O)c3c(c(O)c1C2=O)C[C@@](O)(C(=O)CO)C[C@@H]3O[C@H]1C[C@H](N)[C@H](O)[C@H](C)O1,inactive
17,CC(C)(C)c1nc2scc(-c3cccs3)c2c(=O)o1,inactive

# Reference: PubChem BioAssay AID588651 (The Scripps Research Institute Molecular Screening Center, 2011)
